The structures appear in SMILES notation. Active and inactive are the calls of the source. Unless noted, the rule behind the calls is not given here.

The values below come from PubChem BioAssay.

The nature of assay [1]: anti-His antibody binders, primary screen, artefact control for SMM control protein annotation, biochemical, small-molecule microarray, 635 nm fluorescence (AID 1128).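 Note: score merges feature fluorescence with signal-to-noise for each printed compound spot.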 The following applies: anti-His Alexa647 antibody binding, higher = more signal.
Assay [2] relates to Human papillomavirus type 1a E7 protein (residues 1-88). Put plainly: HPV1a E7 small-molecule binders, primary screen, biochemical, small-molecule microarray, residues 1-88, 635 nm (AID 1129). The following applies: small-molecule microarray binding, fluorescence 635 nm; higher = more signal.
The target of assay [3] is Focal adhesion kinase 1 (Homo sapiens) (UniProt Q05397). As to the kind of experiment: small-molecule microarray binders of FAK, primary screen, biochemical, 635/667 nm fluorescence, BSA, DTT (AID 1130).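 Note: composite of spot emission at 667 nm and signal to noise over triplicate slides.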 The conditions noted are these: PTK2 binding, 635 nm fluorescence, higher = more signal.
For assay [4], the system named is Fibrinogen (Alexa647-labelled). As to the kind of experiment: fibrinogen binders on compound microarrays, profiling panel, artefact control for SMM control-protein annotation, biochemical, small-molecule microarray, 635/667 nm fluorescence (AID 1131).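 Note: z-score merges 667 nm fluorescence with per-spot signal-to-noise over triplicate slides.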 The following applies: fibrinogen-A647 binding fluorescence, higher = more signal.
In assay [5] the target is Follistatin (Homo sapiens) (UniProt P19883). As to the kind of experiment: follistatin binders on small-molecule microarrays, primary screen, biochemical, small-molecule microarray, 635/667 nm fluorescence (AID 1132). The conditions noted are these: FST binding, 635 nm fluorescence, higher = more signal.
Assay [6] deals with Fibroblast growth factor 2 (Homo sapiens) (UniProt P09038). Put plainly: FGF2 binders on small-molecule microarrays, primary screen, biochemical, small-molecule microarray, 635/667 nm fluorescence (AID 1133). The following applies: small-molecule microarray binding, FGF2, fluorescence 635/667; higher = more signal.
The nature of assay [7]: mitochondrial membrane potential change in A549 cells, profiling panel, cell-based, JC-1 fluorescence, basal, 24 h, 100 nL (AID 1138).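 Note: A549 lung adenocarcinoma cells under basal conditions with no added stimulus; test concentration not given here.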 The conditions noted are these: higher = more signal.
For the next assay, the system named is Lefty1. Put plainly: Lefty1 binders on small-molecule microarrays, primary screen, biochemical, small-molecule microarray, 635/667 nm fluorescence (AID 1139). The conditions noted are these: small-molecule microarray binding, fluorescence 635/667; higher = more signal.
In assay [8] the test system is wheat germ agglutinin (Triticum aestivum), Alexa647-labelled. Put plainly: wheat germ agglutinin binders on compound microarrays, profiling panel, artefact control for SMM control-protein annotation, biochemical, small-molecule microarray, 635/667 nm fluorescence (AID 1140).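 Note: score merges 667 nm feature emission with signal to noise over triplicate slides.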 The conditions noted are these: WGA-A647 binding, 635 nm fluorescence, higher = more signal.
In assay [9] the target is Luciferin 4-monooxygenase (Photinus pyralis) (UniProt P08659). Put plainly: firefly luciferase enzyme inhibitors, primary screen, biochemical, luminescence, purified enzyme, 2006 set (AID 1141).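 Note: cell-free assay with purified firefly luciferase at 100 ng per well in PBS; test concentration not given here.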 The following applies: SteadyGlo luminescence, 30 min, higher = more signal, called active from +8 up or from −8 down.
Assay [10] deals with Wnt5a (protein binding on small-molecule microarray). As to the kind of experiment: Wnt5a binders on small-molecule microarray, primary screen, biophysical, 635/667 nm fluorescence (AID 1142).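 Note: fluorescence read at 667 nm with signal to noise per printed feature.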 The conditions noted are these: 635 nm fluorescence, higher = more signal.
Assay [11] is described as follows: cell viability in Huh7 cells, primary screen, cytotoxicity control for HCV replication inhibitor project, CellTiter-Glo luminescence, basal, 48 h (AID 1143).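 Note: Huh7 hepatoma cells carrying a hepatitis C replication reporter with no stimulus; test concentration not given here.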 The conditions noted are these: Huh7 HCV replicon, higher = more signal, called active from +8 up or from −8 down. (Cellular ATP, detected with luciferase, serves as a proxy for viable cell number.)
Assay [12] can be described thus: P. aeruginosa biofilm formation inhibitors, primary screen, PAO1 strain, BacTiter-Glo luminescence, LB-PBS (AID 1144). The following applies: 12 h, higher = more signal.
Assay [13] is described as follows: CREB reporter modulators without forskolin, primary screen, cell-based, PC12, CRE-LacZ reporter, unstimulated (AID 1145). The following applies: no forskolin, luminescence, 4.5 h, higher = more signal, called active from +8 up or from −8 down.
Assay [14] in a line: CREB reporter modulators under forskolin, primary screen, cell-based, PC12, CRE-LacZ reporter, forskolin-stimulated (AID 1146).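 Note: PC12 cells with 6xCRE LacZ reporter stimulated by forskolin 10 µM; beta-galactosidase reporter signal reflecting CREB driven transcription.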 The conditions noted are these: luminescence, 4.5 h, higher = more signal, called active from +8 up or from −8 down.
Assay [15] addresses Streptavidin (Streptomyces avidinii) (UniProt P22629). Put plainly: streptavidin binders on small-molecule microarray, primary screen, artefact control for SMM compound annotation, biophysical, 635/667 nm fluorescence (AID 1147).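 Note: signal reflects streptavidin binding to arrayed compounds as a control protein.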 The following applies: streptavidin binding, higher = more signal.
The nature of assay [16]: small-molecule binders of probe aInhba, primary screen, biochemical, small-molecule microarray, 635/667 nm fluorescence (AID 1148).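 Note: score merges 667nm spot fluorescence with signal-to-noise for antibody binding to printed compounds.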 The conditions noted are these: higher = more signal.
Assay [17] deals with Torsin-1A (Homo sapiens) (UniProt O14656). As to the kind of experiment: torsin A binders from cell lysate, primary screen, small-molecule microarray, wild-type, 635/667 nm (AID 1149). The following applies: COS7 hTOR1A-WT lysate, 635 nm fluorescence, higher = more signal.
For assay [18] the target is unchanged. Put plainly: small-molecule binders of mutant TOR1A in lysate, primary screen, cell lysate, small-molecule microarray, COS7 lysate, 635/667 nm fluorescence (AID 1150).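 Note: score pools 667 nm emission and signal to noise measuring lysate protein binding.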 The conditions noted are these: COS7 hTOR1A mutant lysate, 635 nm fluorescence, higher = more signal.
The test system of assay [19] is Sonic hedgehog protein (Shh). As to the kind of experiment: small-molecule binders of Shh protein, primary screen, biochemical, small-molecule microarray, 635/667 nm fluorescence (AID 1151).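 Note: Shh protein binding to compounds spotted on small-molecule microarray slides; score combines spot fluorescence intensity with signal-to-noise across triplicate slides.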 The following applies: small-molecule microarray binding, 635 nm fluorescence; higher = more signal.

Streptavidin (Streptomyces avidinii), sequence (P22629 whole entry, looked up): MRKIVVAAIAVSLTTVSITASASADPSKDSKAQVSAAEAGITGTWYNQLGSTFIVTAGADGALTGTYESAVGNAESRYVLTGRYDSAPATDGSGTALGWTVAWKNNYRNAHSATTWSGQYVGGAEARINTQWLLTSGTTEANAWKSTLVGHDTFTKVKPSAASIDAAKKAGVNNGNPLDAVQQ
Torsin-1A (Homo sapiens), sequence (O14656 whole entry, looked up): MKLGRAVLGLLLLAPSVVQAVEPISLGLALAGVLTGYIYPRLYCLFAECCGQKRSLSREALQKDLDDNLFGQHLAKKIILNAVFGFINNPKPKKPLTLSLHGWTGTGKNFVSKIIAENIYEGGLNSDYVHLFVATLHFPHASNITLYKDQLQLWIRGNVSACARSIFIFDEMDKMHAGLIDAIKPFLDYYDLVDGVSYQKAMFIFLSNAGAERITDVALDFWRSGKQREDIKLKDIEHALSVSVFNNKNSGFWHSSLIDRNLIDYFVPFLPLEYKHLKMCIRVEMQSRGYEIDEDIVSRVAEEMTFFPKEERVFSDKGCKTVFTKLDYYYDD
Luciferin 4-monooxygenase (Photinus pyralis), sequence (P08659 whole entry, looked up): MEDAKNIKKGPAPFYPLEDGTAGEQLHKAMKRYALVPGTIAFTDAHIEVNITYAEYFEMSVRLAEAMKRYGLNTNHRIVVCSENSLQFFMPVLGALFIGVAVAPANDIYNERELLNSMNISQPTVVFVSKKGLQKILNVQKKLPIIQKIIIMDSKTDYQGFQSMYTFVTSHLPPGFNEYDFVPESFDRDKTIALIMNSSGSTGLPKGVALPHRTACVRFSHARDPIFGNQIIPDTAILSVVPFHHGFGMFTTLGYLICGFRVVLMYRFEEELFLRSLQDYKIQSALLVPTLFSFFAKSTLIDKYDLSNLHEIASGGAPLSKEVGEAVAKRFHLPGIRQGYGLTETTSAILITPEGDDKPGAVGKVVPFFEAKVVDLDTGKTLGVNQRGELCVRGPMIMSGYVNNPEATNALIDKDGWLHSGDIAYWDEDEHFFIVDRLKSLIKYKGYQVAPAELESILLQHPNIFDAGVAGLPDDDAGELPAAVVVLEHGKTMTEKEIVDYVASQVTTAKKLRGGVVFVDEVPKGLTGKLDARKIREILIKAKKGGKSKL
Follistatin (Homo sapiens), sequence (P19883 whole entry, looked up): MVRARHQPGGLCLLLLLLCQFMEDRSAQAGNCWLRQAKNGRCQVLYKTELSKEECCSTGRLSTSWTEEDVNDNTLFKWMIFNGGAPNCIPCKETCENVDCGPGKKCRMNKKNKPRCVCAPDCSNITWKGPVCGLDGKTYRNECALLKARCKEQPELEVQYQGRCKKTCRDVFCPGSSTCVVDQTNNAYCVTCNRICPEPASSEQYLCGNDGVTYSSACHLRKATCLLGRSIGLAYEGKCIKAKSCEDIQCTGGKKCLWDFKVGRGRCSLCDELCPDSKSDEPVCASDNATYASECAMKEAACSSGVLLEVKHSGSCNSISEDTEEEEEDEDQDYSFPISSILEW
Focal adhesion kinase 1 (Homo sapiens), sequence (Q05397 whole entry, looked up): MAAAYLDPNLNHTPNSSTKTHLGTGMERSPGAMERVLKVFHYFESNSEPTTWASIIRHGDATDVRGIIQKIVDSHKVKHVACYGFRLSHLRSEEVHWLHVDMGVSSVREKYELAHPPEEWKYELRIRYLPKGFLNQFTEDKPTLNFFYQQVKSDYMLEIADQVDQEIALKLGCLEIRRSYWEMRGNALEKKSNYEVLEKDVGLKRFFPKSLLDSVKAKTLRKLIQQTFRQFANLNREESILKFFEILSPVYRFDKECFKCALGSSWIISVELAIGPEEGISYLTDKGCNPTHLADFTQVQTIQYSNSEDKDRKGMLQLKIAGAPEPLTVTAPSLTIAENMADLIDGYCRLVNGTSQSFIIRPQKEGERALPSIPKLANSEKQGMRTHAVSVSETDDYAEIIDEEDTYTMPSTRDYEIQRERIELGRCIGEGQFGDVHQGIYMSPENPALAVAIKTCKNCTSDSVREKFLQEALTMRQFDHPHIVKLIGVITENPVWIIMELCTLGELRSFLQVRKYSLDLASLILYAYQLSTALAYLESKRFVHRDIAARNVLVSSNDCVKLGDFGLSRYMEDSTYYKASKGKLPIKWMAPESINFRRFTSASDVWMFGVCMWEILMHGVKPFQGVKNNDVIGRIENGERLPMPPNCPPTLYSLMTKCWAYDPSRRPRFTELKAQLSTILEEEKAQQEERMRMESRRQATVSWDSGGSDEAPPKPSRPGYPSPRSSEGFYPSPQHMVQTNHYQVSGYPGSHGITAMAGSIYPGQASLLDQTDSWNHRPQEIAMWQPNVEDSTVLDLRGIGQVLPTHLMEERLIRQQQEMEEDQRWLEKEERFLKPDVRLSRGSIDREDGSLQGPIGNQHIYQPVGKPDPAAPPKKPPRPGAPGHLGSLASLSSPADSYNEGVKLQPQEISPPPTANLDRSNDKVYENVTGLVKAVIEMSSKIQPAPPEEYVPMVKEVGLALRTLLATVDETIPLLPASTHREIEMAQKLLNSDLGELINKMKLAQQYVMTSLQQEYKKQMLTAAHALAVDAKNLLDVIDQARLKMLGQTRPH
Fibroblast growth factor 2 (Homo sapiens), sequence (P09038 whole entry, looked up): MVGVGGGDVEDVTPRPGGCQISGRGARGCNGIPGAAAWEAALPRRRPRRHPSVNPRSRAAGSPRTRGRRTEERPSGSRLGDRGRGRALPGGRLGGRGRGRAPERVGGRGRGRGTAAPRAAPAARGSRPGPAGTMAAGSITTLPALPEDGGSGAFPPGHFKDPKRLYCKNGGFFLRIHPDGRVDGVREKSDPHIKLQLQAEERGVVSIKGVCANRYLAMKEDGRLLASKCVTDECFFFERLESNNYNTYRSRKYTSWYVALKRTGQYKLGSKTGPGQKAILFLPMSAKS

With `COc1ccc(C(O)C2C=CC3C(=O)N(c4ccccc4)C(=O)C3N2Nc2ccccc2)c2ccccc12` (stereo not given), the composite z-score in assay [1] is 2.08; in assay [2] it was 1.12; in [3], 0.592; in assay [4], -0.833; in [5] it was 0.037; in assay [6], -0.702. Further, the composite z-score in the assay with Lefty1 was -0.0743; in assay [8], 0.285; in assay [10], 0.145; in assay [15], 0.632; in [16], 0.382; in the assay with Torsin-1A (Homo sapiens) [17], -0.175. Besides, the composite z-score with Torsin-1A (Homo sapiens) [18] was 0.15; in [19] it was -0.506. For the same compound, the z-score in assay [7] is -0.284; in assay [9], -0.597 (inactive); in [11], -2.42 (inactive); in [12], -1.12 (inactive); in assay [13], 0.24 (inactive); in assay [14] it was 1.79 (inactive).
With `O=C1C2C=CC(C(O)c3cccc4ccccc34)N(n3cnnc3)C2C(=O)N1Cc1ccccc1` (stereo not given), the composite z-score in [1] was 0.968; in [2], -0.0247; in assay [3] it was 0.699; in assay [4], 0.798; in assay [5], 0.355; in [6], 0.406. The composite z-score is 0.302 in the assay on Lefty1; 0.872 in assay [8]; 1.24 in assay [10]; 0.225 in [15]; 1.28 in assay [16]; 0.104 in the assay with Torsin-1A (Homo sapiens) [17]. Further, the values for the composite z-score (in the assay with Torsin-1A (Homo sapiens) [18]; in assay [19]) were -0.0432 and 0.177, respectively. The z-score in assay [7] is -0.94; in assay [9], 1.06 (inactive); in assay [11] it was 0.251 (inactive); in assay [12] it was 0.878 (inactive); in [13] it was 0.425 (inactive); in assay [14] it was 0.972 (inactive).
As to `CN(C)CCCCNC(=O)[C@@H]1C[C@@H]2C(=O)N[C@@H](CCCCN)C(=O)N2[C@@H]1c1cccc(OCCO)c1`, the composite z-score in [1] is 0.117; in assay [2], -0.229; in assay [3] it was -0.815; in assay [4], -0.581; in assay [5], -0.029; in assay [6], 0.554. Besides, the composite z-score in the assay on Lefty1 is -0.382; in assay [8] it was -0.13; in assay [10], -0.157; in [15], -0.521; in [16] it was 0.245; with Torsin-1A (Homo sapiens) [17], -1.37. In addition, the values for the composite z-score (with Torsin-1A (Homo sapiens) [18]; in assay [19]) were -2.02 and 0.985, respectively. Further, the z-score is -0.872 in assay [7]; 0.654 (inactive) in [9]; 0.0925 (inactive) in [11]; -0.703 (inactive) in assay [12]; -0.805 (inactive) in [13]; -0.325 (inactive) in [14].
For `O=C1OCC=C[C@H]2OC34C=CCN(Cc5ccccc5)C(=O)[C@H]3N(CCCO)C(=O)[C@@H]4[C@@H]12` (stereo not given in full), the composite z-score in [1] is 2.26; in assay [2], 0.374; in assay [3], 1.14; in assay [4], -0.827; in assay [5], 0.397; in assay [6], -0.56. Moreover, the composite z-score is 1.12 with Lefty1; -0.0711 in assay [8]; -0.312 in [10]; -0.707 in [15]; 0.222 in assay [16]; -0.667 with Torsin-1A (Homo sapiens) [17]. For the same compound, the composite z-score in the assay with Torsin-1A (Homo sapiens) [18] was -0.239; in assay [19] it was 1.44. For the same compound, the z-score in assay [7] is -0.63; in assay [9], -0.241 (inactive); in assay [11] it was -2.33 (inactive); in assay [12], -1.04 (inactive); in assay [13], -0.899 (inactive); in assay [14], -0.59 (inactive).
With `COc1ccc(C(=O)Nc2cccc(CN3C(=O)[C@@]4(O[C@@H](CC(=O)N5Cc6ccccc6C[C@H]5CO)[C@H]([Si](C)(C)c5ccc(OC)cc5)[C@H]4C)c4ccccc43)c2)cc1`, the composite z-score in [1] was found to be 1.37; in assay [2] it was 0.86; in [3], 0.469; in assay [4], 0.622; in assay [5] it was 1.13; in [6] it was 1.25. Moreover, the composite z-score is 1.57 in the assay with Lefty1; 0.29 in assay [8]; 0.209 in assay [10]; 0.395 in assay [15]; -0.0095 in assay [16]; 0.726 in the assay with Torsin-1A (Homo sapiens) [17]. The composite z-score with Torsin-1A (Homo sapiens) [18] was determined as 0.488; in assay [19], 2.06. In addition, the z-score was 0.68 in [7]; -1.52 (inactive) in [9]; -5.04 (inactive) in [11]; -0.473 (inactive) in assay [12]; 4.45 (inactive) in assay [13]; -0.534 (inactive) in assay [14].
